The list is not random: actives were taken first. Their share in the collection is about 21%.
Gal4-VP16 FLuc: VP16 counterscreen qHTS for inhibitors of ROR gamma transcriptional activity | Drosophila S2 Gal4-VP16 UAS-luciferase, luminescence, 20 h | Potency, µM (titrated, usually from 53.6 µM), inactives show top-dose activity, negative = inhibition, most hits filed as inhibitors | hit rate 3.5% among 310,000;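 note: Gal4-VP16 expression switched on by copper sulfate through the metallothionein promoter; potency is the fitted concentration of half-maximal effect; nearly all actives have a fitted effect of over 50% in size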
TDP1 cell CPT: qHTS for Inhibitors of human tyrosyl-DNA phosphodiesterase 1 (TDP1): qHTS in cells in presence of CPT. chicken DT40 Tdp1-/-;hTDP1 cells + 20 nM CPT, ATP luminescence, 48 h. Potency, µM (titrated, usually from 46.2 µM), without a hit: at the highest dose activity change, negative = growth inhibition, hits mostly inhibitors. hit rate 12% among 420,000; note: potency is the fitted concentration of half-maximal effect; nearly all actives have a fitted effect of over 55% in size
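Cell growth measured by CellTiter-Glo luminescence after a minimum 48 h, 37 C compound exposure with 20 nM CPT in Tdp1-knockout DT40 cells stably expressing hTDP1, seeded 400/well; qHTS titration format.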
RORgamma inh: qHTS for inhibitors of ROR gamma transcriptional activity | Nuclear receptor ROR-gamma (Mus musculus), P51450 | Drosophila S2 Gal4-RORgamma UAS-luciferase reporter, 20 h | Potency, µM (titrated, usually from 53.6 µM), inactives show top-dose activity change, negative = inhibition, usual class: inhibitors | hit rate 5.4% among 310,000; note: potency is the fitted concentration of half-maximal effect; nearly all actives have a fitted effect of over 60% in size
Target sequence (P51450 whole entry, looked up, the tested form may be a part): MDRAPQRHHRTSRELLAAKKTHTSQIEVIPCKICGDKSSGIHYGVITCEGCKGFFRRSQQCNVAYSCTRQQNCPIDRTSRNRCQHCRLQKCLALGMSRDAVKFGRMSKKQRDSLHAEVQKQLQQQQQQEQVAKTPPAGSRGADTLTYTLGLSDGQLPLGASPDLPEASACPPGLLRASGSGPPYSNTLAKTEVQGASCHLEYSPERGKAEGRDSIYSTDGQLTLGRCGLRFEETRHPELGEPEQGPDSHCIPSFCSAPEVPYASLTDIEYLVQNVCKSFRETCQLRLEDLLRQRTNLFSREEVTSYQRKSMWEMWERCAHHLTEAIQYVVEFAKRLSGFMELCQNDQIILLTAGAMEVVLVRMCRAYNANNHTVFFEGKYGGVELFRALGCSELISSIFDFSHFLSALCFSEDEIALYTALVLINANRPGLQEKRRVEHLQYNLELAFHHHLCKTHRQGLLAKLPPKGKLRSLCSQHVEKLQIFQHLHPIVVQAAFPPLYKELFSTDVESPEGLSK
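Stably transfected Drosophila Schneider cells are the test system, with ROR gamma fused to Gal4 and luciferase under UAS control; luminescence is read after 20 hr of 700 uM copper sulfate induction at ambient temperature.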
IL-1B inflam inh: qHTS for Inhibitors of Inflammasome Signaling: IL-1-beta AlphaLISA Primary Screen | activity change, % at 57.5 µM | AID 743279, 2014 | hit rate 4.7% among 360,000 | THP-1 LPS/ATP IL-1B secretion, AlphaLISA, 16 h; active compounds read low; in the data active = activity change below about -50%; inconclusive = mostly about -30% to -49%
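THP-1 cells pretreated 1 hr with compounds (up to 57.5 uM final), then stimulated with LPS (250 ng/mL final) plus ATP (1.25 mM final); secreted IL-1B measured by AlphaLISA after 16 hr, decreased signal indicating inhibition.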
ELG1 DNA repair: qHTS screen for small molecules that inhibit ELG1-dependent DNA repair in human embryonic kidney (HEK293T) cells expressing luciferase-tagged ELG1. HEK293T ELG1-luciferase reporter, luminescence, 16 h; DNA damage induced by 5-fluorouridine. Potency, µM (series often up to 46.1 µM), without a hit: at the highest dose activity change, negative = inhibition, usual class: inhibitors. hit rate 2.3% among 330,000. AID 504467, 2011; note: potency is the fitted concentration of half-maximal effect; nearly all actives have a fitted effect of over 55% in size
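5-Fluorouridine DNA damage + compound/DMSO, 2,000 cells/well, 16 h, 37 °C/5% CO2. ONE-Glo, 30 min RT, luminescence. Readout = decrease in reporter signal.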
DT40 TDP1 no CPT: qHTS for Inhibitors of human tyrosyl-DNA phosphodiesterase 1 (TDP1): qHTS in cells in absence of CPT. DT40 Tdp1-/- hTDP1 cells, no CPT, ATP luminescence, 48 h. hit rate 15% among 420,000. Potency, µM (titrated, usually from 46.2 µM), without a hit: at the highest dose activity change, negative = growth inhibition, actives largely listed as inhibitors; note: potency is the fitted concentration of half-maximal effect; nearly all actives have a fitted effect of over 55% in size
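Growth kinetics read by CellTiter-Glo luminescence after ≥48 hr at 37 °C. Cells: DT40 Tdp1-/- stably carrying human TDP1, 400 per well, compound exposure in the absence of CPT (DMSO vehicle).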
Starred values were filed as active, the others as inactive; ? = inconclusive; / = no result given; [ ] = dose if it differs, or a comment. Unless noted, calls come from the whole dose curve; as a rule, active = well fitted curve in the direction sought with a large enough effect; inconclusive = small, poorly fitted or top-dose-only effect, or another doubt; inactive = no such curve, though single readings can be large; an effect the other way counts as inactive or inconclusive. % is set by controls: 0 for no effect and ±100 for the full control effect.

SMILES | Gal4-VP16 FLuc | TDP1 cell CPT | RORgamma inh | IL-1B inflam inh | ELG1 DNA repair | DT40 TDP1 no CPT
Cc1ccc(C(=O)NCCCNC(=O)c2ccco2)cc1C | -2% | 9% | 2% | 23 | 11% | 4%
O=C(CSc1nc2c([nH]c3ccccc32)c(=O)n1-c1ccc(Cl)cc1)N1CCOCC1 | / | 5% | / | / | / | 1%
CN(C)C(=O)c1ccc(SC(=S)NCc2ccccc2)cc1 | / | 5.8µM* | / | ? | / | 5.8µM*
COc1ccc(-c2cnnc(N/N=C/c3ccc(-c4ccc([N+](=O)[O-])cc4)o3)n2)cc1 | -6% | 1.2µM* | -36% | 54 | ? | 1.5µM*
O=C(Cc1ccccc1)Nc1scc(-c2ccccc2)c1C(=O)N1CCOCC1 | 4% | ? | -1% | 16 | -8% | ?
CCc1ccc(Nc2nnc(SCC(=O)N(C)CC(=O)Nc3ccccc3CC)s2)cc1 | -37% | 18µM* | 39% | -19 | 18µM* | 15µM*
O=[N+]([O-])c1cccnc1N1CCC(c2cc(-c3cccc(C(F)(F)F)c3)n[nH]2)CC1 | ? | ? | 13µM* | ? | 0% | ?
COC(=O)c1c(C)oc2ccc(N(C(=O)c3ccncc3)S(=O)(=O)c3ccc(C)cc3)cc12 | 7.1µM* | 3.7µM* | -39% | -7 | -12% | 2.1µM*
CCOC(=O)/C=C1/N(C)c2ccccc2C1(C)C | -4% | 6% | -12% | -10 | 10% | 3%
CCOC(=O)N1CCN(c2c(N3CCc4ccccc4C3)c(=O)c2=O)CC1 | -1% | ? | ? | 0 | 5% | -20%
CCn1cc2c(n1)-c1c(oc(C(=O)Nc3cccc(C(F)(F)F)c3)c1C)CC2 | / | -21% | / | / | / | -27%
Cc1cccc(C)c1OCC(O)CNC(C)c1ccccc1 (stereo not drawn) | -3% | 3.7µM* | -3% | ? | -18% | 5.2µM*
Cc1cc(C(=O)CN2c3cccc4cccc(c34)S2(=O)=O)c(C)n1C | / | 4.6µM* | / | 62 | ? | 3.3µM*
Nc1cccc(-c2cn3cccnc3n2)c1 | 7% | 21µM* | ? | 6 | 24% | ?
CCOc1cc(NC(=O)c2cccs2)c(OCC)cc1NC(=O)c1ccccn1 | -1% | ? | -9% | 0 | -2% | ?
O=c1c([N+](=O)[O-])c(N2CCCC2)c2ccccc2n1-c1ccccc1 | -11% | -5% | 2% | -19 | 7% | -24%
S=C(c1cn(CCOc2ccccc2)c2ccccc12)N1CCCC1 | -2%[0.365 µM] | 18µM* | 7.1µM* | -21 | 5% | 20µM*
O=C(NCC(c1cccnc1)N1CCN(Cc2ccccc2)CC1)C(=O)Nc1ccc(F)cc1 (stereo not drawn) | / | 18µM* | / | / | / | 23µM*
O=C(N/N=C/c1ccc(O)c(Br)c1)c1cc2c(ccc3ccccc32)o1 | -6% | ? | 14% | ? | ? | -4%
CCc1nc(SCC(=O)O)c(C#N)cc1C | -6% | 4% | 8% | 14 | 5% | 3%
COc1ccc(S(=O)(=O)N2CCC(C(=O)NCc3ccccn3)CC2)cc1C | -2% | -18% | 5% | -18 | -6% | -19%
CCOc1ccccc1NC(=O)c1cccc(NC(=O)c2ccco2)c1 | -25% | 1.5µM* | 18% | 5 | ? | 1.6µM*
CC(C)Oc1ccc(CNC(=O)C(C)n2ccc3cc(S(=O)(=O)N4CCCCCC4)ccc32)cc1 (stereo not drawn) | / | ? | / | / | / | 21µM*
COCC(=O)N[C@@H]1c2ccccc2CC[C@@H]1OCc1ccccc1 | / | 5% | / | -9 | -1% | -12%
COC(=O)C1=C(C)Nc2nnnn2C1c1cccnc1 (stereo not drawn) | ? | -4% | -27% | 12 | 0% | -28%
SMILES | Gal4-VP16 FLuc | TDP1 cell CPT | RORgamma inh | IL-1B inflam inh | ELG1 DNA repair | DT40 TDP1 no CPT
CN(Cc1c(F)cccc1Cl)C(=O)C1=CC=CN2CCS(=O)(=O)N=C12 | / | -16% | / | 3 | ? | 21%
O=C(NC(=S)Nc1ccc2oc(-c3cccnc3)nc2c1)c1cccc(Cl)c1 | -13% | 16µM* | 20µM* | -1 | -9% | ?
Cn1c(-c2ccc(F)cc2)cnc1NCc1ccc(F)cc1F | 3% | -4% | -35% | 9 | -19% | ?
CCOCCCNCc1cn(-c2ccc(F)cc2F)nc1-c1ccccc1C | -4% | 15µM* | -36% | -77* | 6% | 16µM*
Nc1ccc(Oc2ccc([N+](=O)[O-])cc2[N+](=O)[O-])cc1 | 3% | 18µM* | 8.9µM* | 4 | 29% | ?
CC[C@H](C)[C@@H](NC(=O)O[C@@H]1C(=O)c2cc(OC)ccc2O[C@H]1c1ccc(OC)c(Br)c1)C(=O)OC | 4% | ? | 7% | ? | ? | 18µM*
CC(=O)Oc1[nH]c(=O)c2cccc3c2c1CCC3 | / | ? | / | -11 | / | 29µM*
COC(=O)CNC(=O)CSc1nc2sc(-c3ccccc3)cc2c(=O)n1-c1ccccc1 | / | ? | / | -66* | / | -27%
CC(=O)O/N=C1\C(=O)N(Cc2ccc(C)cc2)c2ccccc21 | -29% | -11% | 1% | -94* | -14% | ?
CCCC(=O)N1CCC1(C)C(=O)NS(=O)(=O)c1cc2c(cc1C)CCCS2(=O)=O (stereo not drawn) | / | -21% | / | 11 | / | -1%
COc1ccccc1NS(=O)(=O)c1ccc(C(=O)NCc2ccco2)cc1 | / | 10µM* | / | 25 | -20% | ?
CCN(CC(=O)Nc1cc(S(=O)(=O)N2CCCCC2)ccc1C)Cc1ccccc1 | / | 21µM* | / | -14 | -3% | 18µM*
COc1cc(C(=O)NC(C)Cc2ccccn2)ccc1OC1CCN(C(C)=O)CC1 (stereo not drawn) | -4% | 4% | -23% | 2 | -6% | 12%
CCCCCCn1c(CN2CCN(C(=O)OCC)CC2)nc2c1c(=O)n(C)c(=O)n2C | / | 21µM* | / | 16 | / | ?
CC12CCC3c4ccccc4CCC3(CO1)C2 (stereo not drawn) | / | ? | / | 0 | / | ?
Fc1ccc(-c2nc3ccc(Cl)cn3c2Cc2ccccc2)cc1 | / | ? | / | 19 | / | ?

Source: PubChem BioAssay
